# A selection: hits, their analogues and other compounds. The true share with any hit is near 14%.
# USP30 inh – blocks human USP30 ubiquitin-rhodamine cleavage; Q70CQ3; purified USP30, Ub-rhodamine cleavage fluorescence; inhibition, % at 25 µM; 47,000 compounds, 5.3% hits; AID 1645860
# USP8 inh – inhibitors of human USP8 deubiquitinase; purified USP8, Ub-rhodamine cleavage fluorescence, 30 min; 47,000 compounds, 4.2% hits; P40818; inhibition, % at 20 µM
# USP10 block – human USP10 deubiquitinase inhibition; purified USP10, Ub-rhodamine fluorescence, 60 min; inhibition, % at 20 µM; 47,000 compounds, 1.1% hits
# USP17 inh – inhibitors of human USP17 deubiquitinase. 47,000 compounds, 6.5% hits. purified USP17, Ub-rhodamine cleavage fluorescence, 3 h. A8MUK1. inhibition, % at 50 µM
# USP28 inh – human USP28 deubiquitinase inhibition; AID 1645857; 47,000 compounds, 3% hits; purified USP28, Ub-rhodamine cleavage fluorescence, 30 min; inhibition, % at 25 µM; Q96RU2
# Starred values were filed as active, the others as inactive; i = inactive; nt = not tested or not shown. Rule as the data show it: active = inhibition above about 30%; inactive = the rest.
SMILES,USP30 inh,USP8 inh,USP10 block,USP17 inh,USP28 inh
O=C(Cc1ccccc1)NCC(c1ccccc1Cl)N1CCCC1 (configuration not stated),12.4,1.8,3.5,-0.3,3.3
O=C1N(Cc2cccc(Cl)c2)CCN1c1ccc2c(c1)CCC2,14.2,9.7,11.9,20.2,60.8*
CCC1=C(c2ccc(C)cc2)S(=O)(=O)NC1=NCC(=O)NCCC1=CCCCC1,0.2,17.6,7.8,-4.8,1.3
Cn1c(=O)c(C(=O)CN2CCN(c3ccc(O)cc3)CC2)c(N)n(Cc2ccccc2)c1=O,-1.2,66.8*,-0.9,59.0*,26.4
Cc1ccc(Nc2c(-c3ccccc3O)nc3c[n+](CC(N)=O)ccn23)cc1,-224.3,36.5*,-0.5,-63.8,-81.4
Cc1cccc(OCc2nc(-c3ccnc(N4CCCC4)c3)no2)c1,18.1,9.9,-1.6,9.9,32.0*
Cc1ccc(CSc2nnc(C3CCNCC3)o2)cc1,19.1,-135.3,1.6,-5.5,32.4*
O=C(c1ccc(Cn2cncn2)cc1)N(Cc1ccc2c(c1)OCO2)C1CCCCC1,25.0,-0.1,0.3,6.8,10.1
COc1ccc(-c2cc(C(F)F)n3ncc(C(=O)N(Cc4ccccc4)Cc4ccccc4)c3n2)cc1,0.9,6.1,5.3,-4.9,-0.7
CCn1c(CNc2ccc(C)cc2)nnc1SCC(=O)Nc1ccc(C(=O)OC)cc1,8.0,2.6,0.0,24.0,42.4*
COc1ccc(N2CCN(CCCNc3ncnc4cc(Cl)ccc34)CC2)cc1,4.9,-0.4,0.3,0.0,3.0
CC1(C)OC2=C(C(=O)c3cc(O)cc(O)c3C2=O)c2cc(CO)c(O)cc21,-0.1,10.4,-4.3,81.8*,27.1
Cc1ccc(NC(=O)Cn2c(=O)n(CCC(=O)NCCc3ccc(Cl)cc3)c(=O)c3ccccc32)cc1,20.5,18.0,6.2,15.6,15.1
COc1ccc(CN2CCC(Nc3nc4c(c(=O)[nH]3)CCC4)CC2)cc1,-4.2,-2.0,-1.6,-10.0,0.4
COc1cccc(C(=O)Nc2cccc(N3CCCC3=O)c2)c1OC,5.5,4.3,0.2,0.4,-5.9
O=C(CSc1ncn(-c2ccccc2)n1)Nc1ccc(Cc2ccncc2)cc1,39.4*,8.6,14.7,41.1*,45.9*
O=C(NCc1ccc(F)cc1)N1CCC(Nc2cccnc2)C1 (configuration not stated),-343.7,35.4*,-6.3,-30.4,-105.2
COc1cc(CN(C(=O)c2oc3cc(C)ccc3c2C)c2ccccn2)cc(OC)c1OC,-10.0,31.5*,10.1,16.8,11.3
N#Cc1c2n(c(=O)n(CCOc3ccccc3F)c1=O)CCC2,-42.1,33.1*,-4.6,1.1,2.0
N#Cc1ccc(NC(=O)N2CCC(c3nc4c(nnn4Cc4ccc(F)cc4)c(=O)[nH]3)CC2)cc1,30.4*,-0.6,10.6,30.3*,29.1
COc1ccc2c(c1)[nH]c1c(N3CCSCC3)ncnc12,-0.1,11.6,1.0,-5.3,-4.4
C[C@@H]1CCC2[C@](C)(COC=O)[C@@H](OC=O)CC[C@]2(C)[C@@]12CCC(CCOC=O)(COC=O)O2 (some centres not stated),25.7,8.2,2.6,14.8,12.1
COc1cccc(CNC(=O)C2Oc3ccccc3NC2=O)c1 (configuration not stated),-10.5,1.3,2.2,-1.4,-2.2
COc1ccc(S(=O)(=O)N2CCC[C@@H](Cn3nnc(-c4ccncc4)n3)C2)cc1,10.2,-2.5,-3.4,3.9,5.1
COc1ccc(C2(C(=O)NCc3noc(C4CCCO4)n3)CCCCC2)cc1 (configuration not stated),0.4,-16.9,0.5,-3.2,-12.0
SMILES,USP30 inh,USP8 inh,USP10 block,USP17 inh,USP28 inh
CC1=C(C)C(c2c(-c3ccc(C)cc3)[nH]c3ccccc23)N(C(C)(C)C)C1=O (configuration not stated),10.5,90.2*,40.6*,94.1*,11.6
CCN1C(=O)COc2cc(-c3noc(C(=O)NCc4ccccn4)n3)ccc21,24.4,-50.3,-0.1,8.0,1.5
CCC[C@H]1O[C@@H]2CC(=O)O[C@@H]2C2=C1C(=O)c1c(O)cccc1C2=O,-19.5,-6.8,-14.2,84.0*,54.1*
Cc1sc2ncnc(OCC(=O)c3cc(F)ccc3F)c2c1C,6.9,-0.1,3.4,2.1,-4.8
COc1cc(OC)cc(C(=O)Nc2ccc(O)c(-c3nc4cnccc4o3)c2)c1,-0.1,-4.2,-1.0,35.2*,10.7
NC(=O)C1CN(C(=O)c2ccnc(Cc3ccccc3)c2)C1,21.5,10.2,-2.2,5.2,1.3
Cc1ccc(CNC(=O)CCc2c(C)nn(-c3cc(N4CCOCC4)ncn3)c2C)cc1,-8.3,-0.8,-3.7,-0.8,0.0
Cc1cc(C)c(S(=O)(=O)Nc2cc(C(=O)O)ccc2N2CCN(C)CC2)c(C)c1,-23.9,77.2*,-1.8,9.1,-2.1
CCOCCn1ccc2c(OCC(=O)Nc3ccc4c(c3)OCCO4)cccc2c1=O,84.2*,-1.1,6.1,66.0*,44.4*
Cc1cc(C)c(C(=O)CSc2nnc(-c3ccccc3)o2)cc1C,-57.3,56.3*,-4.2,5.4,-16.3
COc1ccc(-c2cc(C(=O)N3CCCC3)[nH]n2)cc1S(N)(=O)=O,-13.8,-8.3,-0.4,-17.6,-3.5
CCC(=O)Nc1nc2cc(NC(=O)Nc3ccc(C)cc3)ccc2s1,42.2*,46.6*,30.0*,22.4,15.2
Cc1ccc(S(=O)(=O)NC(C(=O)N=c2sc3ccccc3n2C)C(C)C)cc1 (configuration not stated),-22.7,-1.1,3.0,62.8*,14.6
O=C(Nc1ccc(F)cc1F)N1Cc2cccn2-c2ccccc21,8.6,1.2,1.7,-3.3,15.1
Cc1ccc(N2CC(c3nnc(NC(=O)CCc4ccccc4)s3)CC2=O)cc1C (configuration not stated),0.0,-1.2,17.1,-11.0,-12.3
O=C(NCc1ccc(F)cc1)c1nnc(Cc2ccc(Cl)cc2)o1,2.7,8.9,4.4,4.5,0.8
CCc1csc(-c2cn(CC(=O)Nc3cc(C)ccc3C)cn2)n1,-65.6,38.7*,4.7,48.9*,-2.1
CCc1nccn1-c1cccc(C2CCCN(C(=O)c3ccn[nH]3)C2)n1 (configuration not stated),-0.4,-3.5,4.0,-9.1,-4.2
CC(C)(C)C(=O)C1C2C(=O)N(Cc3ccccc3)C(=O)C2C2c3ccccc3C=CN12 (configuration not stated),-95.5,80.6*,-6.0,56.3*,-12.4

# Screens (PubChem)
